Measurements from PubChem BioAssay AID2690 (NMMLSC, 2010).
Out of some 330,000 compounds screened, about 590 (0.18%) were called active. Many of the other results were omitted from the sample, so actives are more common in it than they were. Unmarked numbers belong to inactive results.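 The calls were made as follows: active = superoxide response under a set limit, about three screen SD below normal (cut at about 65% in these data); inactive = the rest.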

Assay: reduction of superoxide in aged yeast, primary screen, HTS (AID 2690);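 also: yeast aged for seven days with compound at 30 °C before DHE staining; 100% = average MFI of all compound-treated wells on the plate with controls excluded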
Conditions: S. cerevisiae aged cells, superoxide DHE fluorescence; at 10 µM; active compounds read low
With `CN1CCN(C(=S)SCC(=O)Nc2ccc(Cl)cc2C(=O)c2ccccc2)CC1` the superoxide response (% of plate mean) was 63.3% (active). `O=C(COC(=O)c1ccccc1)Nc1ccc(Cl)cc1C(=O)c1ccccc1` gave a superoxide response (% of plate mean) of 104%. Compound `O=C(CCNS(=O)(=O)c1ccccc1)Nc1ccc(Cl)cc1C(=O)c1ccccc1` has a superoxide response (% of plate mean) of 83.2%. In the case of `CNCC[C@H](Oc1ccc(C(F)(F)F)cc1)c1ccccc1`, the superoxide response (% of plate mean) is reported as 88.9%. With `Cc1cc(C)cc(NC(=S)NC2CC3CCCC(C2)N3Cc2cccs2)c1` (stereo not given) the superoxide response (% of plate mean) was 101%.
